In PubChem BioAssay (Tox21):
Records with an inconclusive call do not appear. Calls of active or inactive are those of the source. Calls come from the whole dose curve.

Assay: p53 small molecule agonists, cell-based qHTS assay with human liver microsomes: qHTS cell viability counter screen (AID 1963579); note: nearly all actives have a fitted effect of over 45% in size
Conditions: p53RE-bla HCT-116 viability, ATP luminescence, 16 h, HLM; series mostly up to 66 µM; activity change, negative = cytotoxicity: at the top concentration
Source text: National Center for Advancing Translational Sciences [NCATS]
Division of Preclinical Innovation [DPI]
U.S. Environmental Protection Agency [EPA]
National Institutes of Environmental Health Sciences [NIEHS]
National Toxicology Program [NTP]
U.S. Food and Drug Administration [FDA]
p53, a tumor suppressor protein, is activated following cellular insult, including DNA damage and other cellular stresses. The activation of p53 regulates cell fate by inducing DNA repair, cell cycle arrest, apoptosis, or cellular senescence. The activation of p53, therefore, is a good indicator of DNA damage and other cellular stresses. […] The activation of the reporter gene under culture conditions can be detected by fluorescence intensity. This cell line was used to screen the Tox21 10K compound library in the condition of presence of human liver microsomes and to identify agonists that activate the p53 signaling pathway after in vitro metabolic activation (Ooka et al., Archive of Toxicology 96:1975-1987, 2022).
Tox21 Assay Protocol Summary:
The p53RE-bla cells were dispensed at 4,000cells/3ul/well in 1536-well black-clear bottom plates. After the assay plates were incubated at 37 C, 5% CO2 incubator for 5 hours, 23 nL of compounds dissolved in DMSO, positive controls or DMSO only was transferred to the assay plate. Following compound addition, 3 uL of human liver microsomes (XenoTech, Kansas City, KS) at final concentration of 0.5 mg/mL and 1uL of B-Nicotinamide adenine dinucleotide 2'-phosphate (NADPH) at final concentration of 0.5 mg/mL were transferred to the assay plate. The plates were incubated at 37 C for 16 hours. 1 uL of LiveBLAzer detection mixture was added to each well and the plates were incubated at room temperature in the dark for 2 h. Fluorescence intensity at 460 and 530 nm emission and 405 nm excitation were measured by an Envision plate reader. For cell viability readout that measures cytotoxicity, 4 ul/well of CellTiter-Glo reagent was added into the assay plates using a Flying Reagent Dispenser. After 30 min incubation at room temperature, the luminescence intensity in the plates was measured using a ViewLux plate reader.
% is set by controls: 0 for no effect and ±100 for the full control effect; potency is the fitted concentration of half-maximal effect.

Structure (SMILES) | activity change, negative = cytotoxicity | Potency
CCC(C)OC(C)CC (stereo not given) | -0.823% (inactive) | –
CCCCCCCCCC[N+](C)(CCCCCCCCCC)CCC[Si](OC)(OC)OC | – | 36.3 µM (active)
CN(C)CC/C=C1\c2ccccc2Sc2ccc(Cl)cc21 | 0.435% [at 30.3 µM] (inactive) | –
FB(F)F | -9.12% (inactive) | –
CCCOC(OCCC)OCCC | 6.23% (inactive) | –
CCCNCCC | -5.89% (inactive) | –
CCCCC(CC)CN1CN(CC(CC)CCCC)CC(C)(N)C1 (stereo not given) | -6.93% [at 30.3 µM] (inactive) | –
CCCCC/C=C\C/C=C\CCCCCCCC(=O)NC(C)c1ccccc1 (stereo not given) | 14.1% [at 30.3 µM] (inactive) | –
O=Cc1ccc(Cl)c([N+](=O)[O-])c1 | -21.2% (inactive) | –
COC(OC)(C(=O)c1ccccc1)c1ccccc1 | -15.7% (inactive) | –
c1ccc2c(c1)-c1ccc3ccc4cccc5cc-2c1c3c45 | 0.496% [at 30.3 µM] (inactive) | –
Clc1nc2ccccc2nc1Cl | -0.916% (inactive) | –
CC(=O)Oc1ccc2c(c1)CC[C@@H]1[C@@H]2CC[C@]2(C)[C@@H](O)CC[C@@H]12 | 15.2% [at 30.3 µM] (inactive) | –
O=CO | -2.15% [at 5.99 µM] (inactive) | –
CC(COc1ccc(C(C)(C)C)cc1)OS(=O)OCCCl (stereo not given) | -15.4% (inactive) | –
Cc1ccc(O)c(O)c1 | -0.133% (inactive) | –
CCc1cc(Cc2cc(CC)c(N)c(CC)c2)cc(CC)c1N | – | 40.8 µM (active)
Cc1cc(-c2ccc(N=Nc3cc(S(=O)(=O)O)c4ccccc4c3N)c(C)c2)ccc1N=Nc1cc(S(=O)(=O)O)c2ccccc2c1N | 1.05% (inactive) | –
OCCN1CCN(CCO)CC1 | 2.65% (inactive) | –
COCCOc1cc2cc(C(=O)NC3CCN(C(C)C)CC3)n(CC(=O)Nc3ccc(Cl)cn3)c2cn1 | -11.7% (inactive) | –

Structure (SMILES) | activity change, negative = cytotoxicity | Potency
CS(C)=O | 1.82% (inactive) | –
CCOC(=O)[C@H](CCc1ccccc1)N[C@H]1CCc2ccccc2N(CC(=O)O)C1=O | 18.8% [at 30.3 µM] (inactive) | –
Cc1c(Cl)cccc1Cl | -1.66% (inactive) | –
Cc1ccc(C)c([N+](=O)[O-])c1 | 4.14% (inactive) | –
C1CCCCCCCCCCC1 | -2.12% [at 13.5 µM] (inactive) | –
CCCCCCCC/C=C\CCCCCCCC(=O)OCC | -6.15% (inactive) | –
O=C(Cl)c1ccc(F)c(Cl)c1 | -3.9% (inactive) | –
Cc1ccc(Nc2c(F)cccc2Cl)c(CC(=O)O)c1 | -6.92% [at 30.3 µM] (inactive) | –
Nc1cc(Cl)c([N+](=O)[O-])cc1O | -5.91% (inactive) | –
COC1=C(OC)C(=O)C(CCCCCCCCCCO)=C(C)C1=O | 10.8% [at 30.3 µM] (inactive) | –
CC(=O)C(=O)CC(C)C | 4.75% (inactive) | –
O=C1c2ccccc2C(=O)c2c(Cl)cccc21 | 5.76% [at 30.3 µM] (inactive) | –
CCOC(C)OCC | 0.227% (inactive) | –
CC(CN)CC(C)(C)CCN (stereo not given) | 1.78% [at 172 µM] (inactive) | –
O/N=C/C=N/O | 2.44% (inactive) | –
CC(=O)SCc1ccco1 | -8.73% (inactive) | –
CC(C)[C@H]1CC[C@H](C)C[C@@H]1O | 0.83% (inactive) | –
C[C@]12C(=O)OC(=O)[C@H]1[C@H]1C=C[C@@H]2C1 | -26.7% (inactive) | –
COc1ccc(OC)c(Cl)c1 | 0.58% (inactive) | –
Cc1cc2c(C(C)C)c(O)c(O)c(C=O)c2c(O)c1-c1c(C)cc2c(C(C)C)c(O)c(O)c(C=O)c2c1O | – | 17.8 µM (active)
